A number with no mark means an inactive call. Inconclusive results are not listed. Active and inactive are the calls of the source. Unless noted, the call rests on the fitted dose curve; in most records, active means well fitted curve in the direction sought with a large enough effect; inconclusive means small, poorly fitted or top-dose-only effect, or another doubt; inactive means no such curve, though single readings can be large; an effect the other way counts as inactive or inconclusive.

This is an account of results in PubChem BioAssay (NCATS).

One experiment concerns CP247. Nature of the experiment: qHTS profiling for inhibitors of Plasmodium falciparum proliferation (AID 504749). Further: nearly all actives have a fitted effect of over 60% in size. Further: potency means the concentration at half of the fitted maximal effect. The settings on record: P. falciparum in erythrocytes, SYBR Green DNA, 72 h; series mostly up to 28.7 µM. Put shortly:
(§1)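 Three-day growth assay of blood-stage parasites in erythrocytes (0.3% parasitemia, 2.5% hematocrit) at 37 C, 5% CO2, quantified by SYBR Green DNA staining after overnight detergent lysis.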
On the technique in general: Quantitative high-throughput screening tests each substance at several concentrations.

Another experiment deals with ICS. Described as above. The settings on record: P. falciparum in erythrocytes, SYBR Green DNA, 72 h; series mostly up to 28.7 µM. In a few lines:
as §1

The test system of a further experiment is P93_24. Described as above. The settings on record: P. falciparum in erythrocytes, SYBR Green DNA, 72 h; series mostly up to 28.7 µM. Put shortly:
as §1

Experiment [1] has as its target Ubiquitin carboxyl-terminal hydrolase 1 (Homo sapiens) (UniProt O94782). Nature of the experiment: Inhibitors of USP1/UAF1: Pilot qHTS (AID 504865). Further: nearly all actives have a fitted effect of over 35% in size. Further: potency means the concentration at half of the fitted maximal effect. Put shortly:
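Deubiquitinase activity followed as kinetic rhodamine fluorescence release from 150 nM Ub-Rho. 1 nM USP1/UAF1 with compound, after 15 min room-temperature preincubation, in HEPES pH 7.8 buffer containing TCEP, EDTA, BSA and Tween-20.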

In a further experiment the test system is GB4. The experiment in a line: qHTS profiling for inhibitors of Plasmodium falciparum proliferation (AID 504749). Further: nearly all actives have a fitted effect of over 60% in size. Further: potency means the concentration at half of the fitted maximal effect. The settings on record: P. falciparum in erythrocytes, SYBR Green DNA, 72 h; series mostly up to 28.7 µM. Put shortly:
as §1

For the next experiment, the system named is W2. Described as above. The settings on record: P. falciparum in erythrocytes, SYBR Green DNA, 72 h; series mostly up to 28.7 µM. In a few lines: as §1
Experiment [2] concerns the target Cytochrome P450 3A4 (Homo sapiens) (UniProt P08684). Nature of the experiment: qHTS Assay for Inhibitors and Substrates of Cytochrome P450 3A4 (AID 884). Further: nearly all actives have a fitted effect of over 50% in size. Further: potency means the concentration at half of the fitted maximal effect. In a few lines:
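20 nM human CYP3A4 with 25 uM Luciferin-PPXE (at KM) in 200 mM KPO4, preincubated 10 min with compound; NADPH regeneration started a 60 min RT reaction. Luciferin detected by luminescence, normalized to 57 uM ketoconazole as full inhibition.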

Experiment [3] can be described thus: Confirmation and Secondary Assay for Modulators of Hemoglobin Beta Chain Splicing at IVS2 705 locus (AID 930).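 Further: HeLa cells stably expressing the EGFP-705 splicing reporter; GFP fluorescence per well restored by corrected splicing of the IVS2-705 intron in EGFP.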 In a few lines:
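Secondary splice-site specificity test uses HeLa expressing CMV-driven EGFP interrupted by IVS2-705; cells were treated 2 days at 37C with 500 nM antisense PNA as positive control.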

In experiment [4] the target is Mitogen-activated protein kinase 10 (Mus musculus) (UniProt Q61831). Nature of the experiment: JNK3 AlphaScreen Assay (AID 530; active means well fitted curve in either direction with a large enough effect, not every such curve was filed as active;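 further: kinase came from lysate of stimulated human HepG2 cells; signal reports phosphorylation of biotinylated GST-cJun 1-79 at Ser73 with 10 µM ATP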). Put shortly:
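Room-temperature AlphaScreen kinase assay; pre-activated HepG2 lysate as JNK3 source, biotin-GST-cJun(1-79) substrate, 10 uM ATP, compound 15 min preincubation.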
On the technique in general: In Alpha technology, singlet oxygen from a donor bead excites a nearby acceptor bead.

Experiment [5] deals with DNA dC->dU-editing enzyme APOBEC-3G (Homo sapiens) (UniProt Q9HC16). The experiment in a line: qHTS for inhibitors of Vif-A3G interactions: Validation (AID 588379). In a few lines:
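HeLa cells stably expressing Vif and A3G-eYFP, 700 cells/well, incubated overnight at 37 deg C, then exposed to compound overnight at 37 deg C. Inhibition of Vif-mediated degradation read as increased yellow fluorescence (Ex 488/Em 500-530) by laser-scanning cytometry.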

Ubiquitin carboxyl-terminal hydrolase 1 (Homo sapiens), sequence (O94782 whole entry, looked up): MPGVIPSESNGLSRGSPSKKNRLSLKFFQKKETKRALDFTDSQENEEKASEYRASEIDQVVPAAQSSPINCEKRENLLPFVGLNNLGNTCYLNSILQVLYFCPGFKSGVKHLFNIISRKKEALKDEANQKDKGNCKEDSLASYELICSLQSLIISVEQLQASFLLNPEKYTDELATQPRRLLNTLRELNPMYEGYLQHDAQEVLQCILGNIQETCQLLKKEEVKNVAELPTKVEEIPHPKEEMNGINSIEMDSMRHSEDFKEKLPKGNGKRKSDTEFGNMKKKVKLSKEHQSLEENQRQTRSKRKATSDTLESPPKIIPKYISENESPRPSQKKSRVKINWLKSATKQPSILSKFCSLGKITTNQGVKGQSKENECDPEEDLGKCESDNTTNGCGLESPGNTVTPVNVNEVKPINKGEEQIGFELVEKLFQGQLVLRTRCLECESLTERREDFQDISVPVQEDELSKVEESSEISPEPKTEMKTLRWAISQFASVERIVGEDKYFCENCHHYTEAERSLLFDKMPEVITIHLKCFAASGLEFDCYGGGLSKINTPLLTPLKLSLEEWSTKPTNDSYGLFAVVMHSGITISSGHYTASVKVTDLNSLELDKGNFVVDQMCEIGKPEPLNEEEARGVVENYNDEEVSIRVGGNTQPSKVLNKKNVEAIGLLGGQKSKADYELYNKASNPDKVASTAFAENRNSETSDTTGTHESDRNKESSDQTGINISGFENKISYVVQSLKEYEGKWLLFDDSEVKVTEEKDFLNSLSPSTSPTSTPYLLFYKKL
Cytochrome P450 3A4 (Homo sapiens), sequence (P08684 whole entry, looked up): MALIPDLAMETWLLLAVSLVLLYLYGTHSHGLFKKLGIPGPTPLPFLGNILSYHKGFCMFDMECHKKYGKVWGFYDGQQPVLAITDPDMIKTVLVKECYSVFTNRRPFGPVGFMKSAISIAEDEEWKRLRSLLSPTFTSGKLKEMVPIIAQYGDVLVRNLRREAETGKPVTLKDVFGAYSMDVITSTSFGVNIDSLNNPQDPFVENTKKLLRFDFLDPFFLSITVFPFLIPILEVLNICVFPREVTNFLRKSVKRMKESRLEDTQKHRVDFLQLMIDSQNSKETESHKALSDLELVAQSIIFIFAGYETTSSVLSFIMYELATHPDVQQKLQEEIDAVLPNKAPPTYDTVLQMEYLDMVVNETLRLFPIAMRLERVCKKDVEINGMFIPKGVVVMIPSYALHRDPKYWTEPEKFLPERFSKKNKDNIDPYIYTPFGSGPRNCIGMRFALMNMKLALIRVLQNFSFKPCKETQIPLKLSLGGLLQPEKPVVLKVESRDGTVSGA
DNA dC->dU-editing enzyme APOBEC-3G (Homo sapiens), sequence (Q9HC16 whole entry, looked up): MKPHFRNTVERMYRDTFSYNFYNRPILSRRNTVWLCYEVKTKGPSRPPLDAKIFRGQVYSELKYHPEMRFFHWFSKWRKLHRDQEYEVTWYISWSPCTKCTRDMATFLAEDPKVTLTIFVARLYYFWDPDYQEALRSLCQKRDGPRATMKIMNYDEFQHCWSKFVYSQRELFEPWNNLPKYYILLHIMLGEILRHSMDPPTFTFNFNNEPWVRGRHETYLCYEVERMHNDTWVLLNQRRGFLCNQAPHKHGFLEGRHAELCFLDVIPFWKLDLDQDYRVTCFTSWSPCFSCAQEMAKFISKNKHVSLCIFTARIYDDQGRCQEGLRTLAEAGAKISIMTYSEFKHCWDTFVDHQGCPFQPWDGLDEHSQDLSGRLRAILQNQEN

For `CC(=O)OC1C([N+]2(C)CCCCC2)C[C@H]2C3CC[C@H]4C[C@H](OC(C)=O)C([N+]5(C)CCCCC5)CC4(C)C3CCC12C` (stereo partly drawn), the Potency entry in the experiment on CP247, in the experiment with ICS and with P93_24 was “inactive” in each case.

Take `C[C@@H]1CC2C3CCC4=CC(=O)C=C[C@]4(C)[C@@]3(F)[C@@H](O)C[C@]2(C)[C@@]1(O)C(=O)COC(=O)c1cccc(S(=O)(=O)O)c1` (stereo partly drawn): the Potency result (in experiment [1]; in the experiment on CP247; with GB4; in the experiment on ICS; in the experiment on P93_24; with W2) was “inactive” each time.

`CCOC(=O)C(CCc1ccccc1)NC(C)C(=O)N1Cc2cc(OC)c(OC)cc2CC1C(=O)O` (stereo not drawn): the Potency entry in experiment [1] is “inactive”. The Potency in the experiment on P93_24 was 5.01 µM (active); in the experiment with W2 it was 5.36 µM (active).

Consider `CCC(C(=O)C(C)C(O)C(C)CCc1ccc(C)c(O)c1C(=O)O)C1OC(CC)(C2CC[C@@](O)(CC)C(C)O2)CC1C` (stereo partly drawn), for which the Potency in experiment [2] was 20 µM (active); with CP247 it was 0.794 µM (active); with GB4 it was 0.757 µM (active); with ICS it was 0.631 µM (active); in the experiment with P93_24 it was 0.794 µM (active); with W2, 0.675 µM (active). In experiment [3], the Potency result was “inactive”.

Take `CC(=O)CC(c1ccccc1)C1C(=O)Oc2ccccc2C1=O` (stereo not drawn): the Potency entry (in experiment [1]; in the experiment on CP247; in the experiment on GB4; with ICS; in the experiment on P93_24; with W2) was “inactive” each time.

On to `Nc1nc2[nH]cc(CCc3ccc(C(=O)NC(CCC(=O)O)C(=O)O)cc3)c2c(=O)[nH]1` (stereo not drawn), for which the Potency with CP247 was 0.199 µM (active); in the experiment with GB4, 0.0849 µM (active); in the experiment with ICS it was 10 µM (active); in the experiment on W2, 0.0757 µM (active).

In the case of `NC(C(=O)O)C(O)c1ccc(O)c(O)c1` (stereo not drawn), the Potency in experiment [1] is 22.4 µM (active); in the experiment with ICS, 11.2 µM (active).

`C=C1/C(=C\C=C2/CCC[C@]3(C)[C@@H]([C@H](C)/C=C/[C@@H](O)C4CC4)CC[C@@H]23)C[C@@H](O)C[C@@H]1O`: the Potency result with CP247 and in the experiment with GB4 was “inactive” throughout.

Take `O=C1Oc2ccccc2C(=O)C1C(CC(O)c1ccc(-c2ccc(Br)cc2)cc1)c1ccccc1` (stereo not drawn): the Potency in [1] was 50.1 µM (active). The Potency result in the experiment on GB4 was “inactive”.

As to `Cc1cnc(NC(=O)C2C(=O)c3ccccc3S(=O)(=O)N2C)s1` (stereo not drawn), the Potency result in the experiment with CP247, in the experiment with GB4, in the experiment on ICS, in the experiment on P93_24 and in the experiment with W2 was “inactive” each time.

On to `CN(C)CC[C@@](O)(c1ccccc1)c1ccccc1Cl`, for which the Potency result in experiment [1] was “inactive”. The Potency is 7.57 µM (active) in the experiment with GB4, 4.47 µM (active) in the experiment with ICS, 5.62 µM (active) with P93_24 and 1.2 µM (active) in the experiment on W2.

With `CC1OC(OC2C(O)CC(OC3C(O)CC(OC4CCC5(C)C(CCC6C5CCC5(C)C(C7=CC(=O)OC7)CCC65O)C4)OC3C)OC2C)CC(O)C1O` (stereo not drawn), the Potency result (in experiment [1]; in the experiment on CP247; with P93_24) was “inactive” in each case.

In the case of `Cc1cc(O)c2c(c1)OC1(C)CCC3C(C)(C)CCCC34COC2C14` (stereo not drawn), the Potency is 15.1 µM (active) in the experiment with GB4, 6.31 µM (active) in the experiment on ICS and 8.49 µM (active) in the experiment with W2.

With `CCOc1ccccc1O[C@@H](c1ccccc1)[C@@H]1CNCCO1`, the Potency result in experiment [4] and in [1] was “inactive” throughout. In [5], the outcome was inactive. Moreover, the Potency with ICS is 5.01 µM (active); in the experiment on P93_24 it was 10 µM (active); in the experiment with W2, 2.69 µM (active).

`C=C1C(n2cnc3c(=O)[nH]c(N)nc32)C[C@H](O)[C@H]1CO` (stereo partly drawn): the Potency entry (in experiment [1]; in the experiment with CP247) was “inactive” in each case.

With `C=C1CC[C@H](O)C/C1=C/C=C1\CCC[C@]2(C)[C@@H]([C@H](C)CCCC(C)(C)O)CC[C@@H]12`, the Potency in the experiment with CP247 is 8.91 µM (active); with ICS, 7.94 µM (active).

For the compound `C#C[C@@]1(O)CC[C@@H]2[C@H]3CCC4=C/C(=N\O)CC[C@H]4[C@@H]3CC[C@]21CC`, the Potency entry (in experiment [1]; in the experiment on CP247; in the experiment on P93_24) was “inactive” throughout.

With `C#C[C@]1(O)CC[C@H]2[C@H]3[C@H](CC[C@@]21C)C1=C(CC(=O)CC1)C[C@@H]3C`, the Potency entry in the experiment on GB4 and in the experiment on P93_24 was “inactive” in each case.

As to `CC1=C[C@@H](O)CC(C)(C)[C@@H]1/C=C/C(C)=C/C=C/C(C)=C/C=C/C=C(C)/C=C/C=C(C)/C=C/C1=C(C)C[C@H](O)CC1(C)C`, the Potency is 5.01 µM (active) with ICS and 6.75 µM (active) in the experiment on W2.

Consider `C/C(=C(/CCOC(=O)C(C)C)SS/C(CCOC(=O)C(C)C)=C(\C)N(C=O)Cc1cnc(C)nc1N)N(C=O)Cc1cnc(C)nc1N`, for which the Potency entry (in experiment [1]; in the experiment on CP247; in the experiment on ICS; in the experiment with P93_24; with W2) was “inactive” in each case.

Take `CCCCC(=O)OC1CCC2C3CCc4cc(O)ccc4C3CC[C@]12C` (stereo partly drawn): the Potency result (in experiment [3]; in the experiment with GB4) was “inactive” in each case.

For the compound `CC1(C)SC2[C@@H](N=CN3CCCCCC3)C(=O)N2[C@H]1C(=O)O` (stereo partly drawn), the Potency result (in experiment [1]; in the experiment with CP247; in the experiment on GB4; with P93_24) was “inactive” in each case.

In the case of `CNC1CCc2cc(OC)c(OC)c(OC)c2-c2ccc(OC)c(=O)cc21` (stereo not drawn), the Potency result (in experiment [1]; in the experiment with GB4) was “inactive” in each case.

In the case of `OCC(O)C(O)C(O)C(O)CO` (stereo not drawn), the Potency result (in experiment [1]; in the experiment on CP247; in the experiment on GB4; in the experiment with ICS; with P93_24; in the experiment on W2) was “inactive” throughout.

`CCC1OC(=O)C[C@H](O)C(C)[C@@H](O[C@@H]2OC(C)C(O)C(N(C)C)C2O)C(CCN2CC(C)CC(C)C2)CC(C)C(=O)/C=C/C(C)=C\[C@@H]1COC1OC(C)C(O)C(OC)C1OC` (stereo partly drawn): the Potency entry in [2], in [3] and in experiment [1] was “inactive” throughout. Moreover, the Potency in the experiment with GB4 is 7.57 µM (active); in the experiment on ICS, 10 µM (active); in the experiment on W2, 1.07 µM (active).
